High-throughput results deposited in PubChem BioAssay by National Center for Advancing Translational Sciences (NCATS).
Most compounds without a hit are left out; they make up all but 11% or so of the library.
JMJD2A Tudor inh: blocks the human JMJD2A Tudor domain; Potency, µM (highest dose often 114 µM), for the others: at the highest dose activity change, negative = inhibition, most hits filed as inhibitors; AID 504339; actives 4.4% (n = 390,000); O75164; AlphaScreen JMJD2A-Tudor / H3K4me3 peptide binding; also: potency is read from the fitted curve at half-maximal effect; % is scaled to controls: 0 for no effect and ±100 for the full control effect; nearly all actives have a fitted effect of over 50% in size
HP1b chromo inh: inhibitors of HP1-beta chromodomain binding to methylated histone tails | P83916 | AlphaScreen HP1-beta / biotin-H3K9me3 peptide binding | Potency, µM (series often up to 114 µM), for inactives: at the top dose activity change, negative = inhibition, actives largely listed as inhibitors | actives 0.56% (n = 390,000); also: potency is read from the fitted curve at half-maximal effect; nearly all actives have a fitted effect of over 70% in size
Target sequence (P83916 whole entry, looked up): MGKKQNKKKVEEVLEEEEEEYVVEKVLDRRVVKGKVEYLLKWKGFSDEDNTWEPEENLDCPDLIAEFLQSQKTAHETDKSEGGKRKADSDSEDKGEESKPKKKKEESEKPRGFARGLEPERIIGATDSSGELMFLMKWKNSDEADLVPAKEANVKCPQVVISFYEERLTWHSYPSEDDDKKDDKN
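Compound inhibition of the preformed complex between 50 nM HP1-beta and 50 nM biotinylated H3K9me3 peptide was read by AlphaScreen. Buffer was PBS pH 7.4 with 0.01% Tween-20. Incubations ran 30 min at room temperature, with 10 ug/mL donor/acceptor beads.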
G9a inh-1: inhibitors of human histone lysine methyltransferase G9a; G9a H3K9 monomethylation, AlphaScreen, 2 h; Potency, µM (titrated, usually from 102 µM), for the others: at the highest dose activity, negative = inhibition, usual class: inhibitors; actives 8.8% (n = 350,000); AID 504332; also: potency is read from the fitted curve at half-maximal effect; % is scaled to controls: 0 for no effect and ±100 for the full control effect; nearly all actives have a fitted effect of over 75% in size
Target sequence (Q96KQ7 913-1193 limits assumed): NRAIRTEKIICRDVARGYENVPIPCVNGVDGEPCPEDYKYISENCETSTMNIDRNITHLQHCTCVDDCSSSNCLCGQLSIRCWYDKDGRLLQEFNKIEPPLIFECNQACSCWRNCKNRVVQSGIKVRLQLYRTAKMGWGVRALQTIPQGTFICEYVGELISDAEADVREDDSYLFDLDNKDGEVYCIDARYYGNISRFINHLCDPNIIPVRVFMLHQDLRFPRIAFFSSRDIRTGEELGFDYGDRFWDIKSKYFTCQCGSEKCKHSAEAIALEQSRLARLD
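Methyltransferase reactions run at room temperature for 2 h (20 nM enzyme, 500 nM biotin-H3K9 peptide, 20 uM SAM) after a 15 min compound preincubation; product detected by AlphaScreen beads and anti-H3K9me1 antibody.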
L3MBTL1 inh: blocks human L3MBTL1; AlphaScreen L3MBTL1–H3K9me1 peptide binding; Potency, µM (top dose mostly 57.1 µM), for inactives: at the highest dose activity, negative = inhibition, most hits filed as inhibitors; actives 0.66% (n = 230,000); AID 485360; also: potency is read from the fitted curve at half-maximal effect; % is scaled to controls: 0 for no effect and ±100 for the full control effect; nearly all actives have a fitted effect of over 60% in size
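AlphaScreen proximity signal between nickel-chelate acceptor and streptavidin donor beads (final 10 ug/mL) reports binding of 50 nM L3MBTL1 to 75 nM biotin-H3 K9me1 peptide; complex incubated with compounds 30 min at room temperature; cefsulodin titration as control.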
BAZ2B block: blocks human BAZ2B | Q9UIF8 | AlphaScreen BAZ2B-H3K14Ac peptide displacement | Potency, µM (series often up to 114 µM), inactives show at the top dose activity change, negative = inhibition, most hits filed as inhibitors | actives 4.4% (n = 360,000) | AID 504333; also: potency is read from the fitted curve at half-maximal effect; % is scaled to controls: 0 for no effect and ±100 for the full control effect; nearly all actives have a fitted effect of over 60% in size
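BAZ2B 50 nM plus b-H3(5-23)K14Ac 50 nM, PBS pH 7.4/0.01% Tween-20, 30 min RT; compound added (max 110 uM), 30 min RT; streptavidin donor/Ni-chelate acceptor beads 10 ug/mL final, 20 min dark; AlphaScreen read.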
G9a inh-2: inhibits human G9a histone lysine methyltransferase, hit confirmation; shares compounds with JMJD2A Tudor inh; G9a H3K9 monomethylation, AlphaScreen, 2 h; Potency, µM, usual class: inhibitors; actives 89% (n = 370); AID 588344; also: potency is read from the fitted curve at half-maximal effect; nearly all actives have a fitted effect of over 65% in size
RGS4 confirm: inhibits human RGS4, hit validation. shares compounds with JMJD2A Tudor inh. RGS4 GAP activity, Transcreener GDP fluorescence polarization. Potency, µM, hits mostly inhibitors. actives 80% (n = 25). AID 602388
Target sequence (P49798 whole entry, looked up): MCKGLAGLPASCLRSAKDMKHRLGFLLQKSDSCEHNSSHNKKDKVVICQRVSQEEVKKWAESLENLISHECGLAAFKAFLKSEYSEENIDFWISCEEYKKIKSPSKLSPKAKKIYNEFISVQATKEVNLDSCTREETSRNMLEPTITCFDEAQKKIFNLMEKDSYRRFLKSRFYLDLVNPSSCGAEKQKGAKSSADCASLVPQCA
An asterisk follows results filed as active; ? = inconclusive; . = no result shown; [ ] = another dose, or the depositor's remark. Calls follow the shape of the dose curve; as a rule, active = well fitted curve in the direction sought with a large enough effect; inconclusive = small, poorly fitted or top-dose-only effect, or another doubt; inactive = no such curve, though single readings can be large; an effect the other way counts as inactive or inconclusive.

SMILES | JMJD2A Tudor inh | HP1b chromo inh | G9a inh-1 | L3MBTL1 inh | BAZ2B block | G9a inh-2 | others
COc1ccc(Cl)cc1NC(=O)c1c(NCc2cccnc2)sc2c1CCCC2 | ? | 0% | ? | . | ? | 1.8*
COc1c(C)cccc1C(=O)Nc1cccc2ccc(C)nc12 | 64% | 110% | 89%[59 µM] | . | 76% | .
COC(=O)C1=C[C@@H](C(=O)OC)C2C3=C(C(=O)[C@@]2(C)NC(=O)c2ccccc2)[C@H](C)n2c(=O)n(C)c(=O)n2[C@@H]3C1 (stereo partly drawn) | -11% | 26% | . | . | . | .
CCOC(=O)C(=O)c1c(C)cc2ccccn12 | -30% | -3% | 10% | 33% | -27% | .
O=C(Nc1ccc(N2CCCC2)cc1)c1ccc(Br)o1 | ? | -2% | 2.2µM* | -23% | ? | 0.71*
COc1ccc(N2CCN(Cc3nc(N)nc(Nc4ccc(C)c(Cl)c4)n3)CC2)cc1 | 35µM* | -48% | 1.6µM* | . | 25µM* | 7.1*
COc1ccc(N2CCC(CNC(=O)Nc3ccc(C)c(C)c3)C2)cc1 (stereo not drawn) | 25µM* | ? | 2µM* | -13% | 40µM* | 2.5*
S=c1[nH]c2ccccc2n1Cc1ccccc1 | ? | ? | . | -1% | -10% | .
c1ccc(-c2ccc(N3CCCC4(CCNCC4)C3)cc2)cc1 | . | . | -46%[12.7 µM] | . | . | . | RGS4 confirm=27*
Cc1ccc(C)c(S(=O)(=O)N2CCN(C(=O)c3ccc(OCc4c(C)noc4C)cc3)CC2)c1 | -23% | 24% | -25% | -19% | -4% | .
COc1ccc(N2CCC(CNC(=O)Nc3ccc(OC)cc3OC)C2)cc1 (stereo not drawn) | 45µM* | -78% | ? | ? | 40µM* | 2.5*
CC(C)CC(NC(=O)c1cccs1)c1nnc(SCc2ccc(Cl)c(Cl)c2)n1C (stereo not drawn) | -12%[57.1 µM] | 27% | -13%[59 µM] | 9% | -22% | .
CCCCN(C(=O)C(C)N1C(=O)c2ccccc2C1=O)c1c(N)n(CCCC)c(=O)[nH]c1=O (stereo not drawn) | -4% | 22% | 4%[12.7 µM] | 2% | -2% | .
O=C(CSC1=NCCS1)N1CCc2ccccc21 | 15% | 21% | ? | . | -1% | 1.6*
CSc1ccc(CCNC(=O)CCc2c(C)nc3c4cccnc4nn3c2C)cc1 | -13% | 29% | 5%[59 µM] | . | -10% | .
Cc1ccc(N2NC3(CCN(C(N)=O)CC3)NC2=O)cc1 | -17% | 31% | 0.71µM* | 4% | -19% | 40*
CCCCN1C(=O)c2ccccc2NC1c1ccc(OC)c(COc2ccc(NC(C)=O)cc2)c1 (stereo not drawn) | -34% | . | . | . | . | .
COc1ccc2nc(NC(=O)CSc3nc(C)cc(=O)[nH]3)sc2c1 | 13%[57.1 µM] | 11% | 2.8µM* | . | -20% | 25*
COc1ccc(N2CC(NC(=O)/C=C\c3ccccc3)CC2=O)cc1 (stereo not drawn) | -20% | 29% | -7%[59 µM] | . | -2% | .
O=C(Nc1ccc2oc(-c3cccc(F)c3)nc2c1)c1ccc2ccccc2c1 | 0% | 20% | ? | . | 5% | .
CCC(C)n1c(/C=C/c2ccccc2)nc2ccccc21 (stereo not drawn) | 77% | 97% | 77%[59 µM] | 51% | 95% | .
CCn1c(CC(C)C)n[nH]c1=S | ? | 33% | . | 2% | 10% | .
Clc1cccc(Cl)c1CNc1ccc(N2CCCC2)cc1 | 18µM* | 18µM* | 1.8µM* | ? | 20µM* | 4* | RGS4 confirm=9.5*
CCCN(CCC)C(=O)Cn1c(=O)n(Cc2ccc(C(=O)NCCc3ccc(Cl)cc3)cc2)c(=O)c2ccccc21 | -11% | 16% | -2%[59 µM] | . | 0% | .
Oc1ccc2ccccc2c1CNc1cnc2ccccc2c1 | ? | -12% | 1.4µM* | . | ? | 0.5*
SMILES | JMJD2A Tudor inh | HP1b chromo inh | G9a inh-1 | L3MBTL1 inh | BAZ2B block | G9a inh-2 | others
CSc1nnc(C2CCCN2)n1C (stereo not drawn) | ? | 27% | 2.5µM* | ? | 18µM* | 4.5*
O=C1CC(c2ccccc2)Cc2[nH]c(=O)c(-c3nc(-c4ccc(F)cc4)cs3)cc21 (stereo not drawn) | 22µM* | 31% | 0.63µM* | . | 13µM* | 2.5*
Cc1noc(C)c1CN1C(=O)c2ccccc2C1=O | -11% | 39% | 37% | . | 8% | .
O=C(CN1CCN(c2ccc(F)cc2)CC1)N1CCC(Cc2ccccc2)CC1 | 11µM* | ? | ? | . | 35µM* | 16*
O=C(C1CCCO1)N1CCN(Cc2c(O)ccc3ccccc23)CC1 (stereo not drawn) | 79µM* | -32% | 1.4µM* | . | 5% | 0.36*
COc1cc(/C=C(/C#N)c2nc3ccccc3[nH]2)ccc1OCC(=O)Nc1ccccc1C | -19% | 23% | 38%[12.7 µM] | 0% | -7% | .
CCOC(=O)c1cccc(NC(=O)CN2C(=O)CC(C)(C)Sc3ccccc32)c1 | -24% | 12% | -1%[59 µM] | . | -14% | .
COC(=O)c1ccccc1NC(=O)N1CCC(N2CCN(Cc3ccc(F)cc3)C(=O)C2=O)CC1 | -15% | -3% | -1%[59 µM] | . | -3% | .
Cc1ccc(CNC(=O)CN2C(=O)COc3ccc(S(=O)(=O)N4CCC(C)CC4)cc32)cc1 | -5% | 41% | ? | . | 0% | ?
O=C(Nc1ccccc1F)c1cnccn1 | 5% | 14% | -33% | . | 5% | .
CCN(CC)c1ccc(NC(=O)CN2CCN(CC(=O)Nc3ccccc3F)CC2)cc1 | ? | -28% | ? | -4%[11.4 µM] | ? | 6.3*
C#CCOCCOCCOCCNc1nc(N2CCN(C(=O)Cn3cc(CCCCN)nn3)CC2)nc(N2CCN(C(=O)[C@H](Cc3ccc(O)cc3)n3cc(CCO)nn3)CC2)n1 | -5% | 37% | . | . | . | .
CCc1ccccc1NC(=O)CN(C)Cc1c(O)ccc2ccccc12 | 56µM* | ? | 1.8µM* | . | ? | 0.4*
COc1ccc(N2CCC(CNS(=O)(=O)c3cccc(C(F)(F)F)c3)C2)cc1 (stereo not drawn) | 40µM* | ? | ? | ? | 10µM* | 0.45*
COCc1c(C(=O)N2CCN(Cc3nc4ccccc4s3)CC2)oc2ccccc12 | -18% | -23% | ? | -1% | ? | 4*
CC(C)(C)C(=O)OCc1cn(-c2ccc(Cl)cc2)nn1 | 5% | 44% | ? | 7% | 1% | .
Cc1ccc(NC(=O)CC2SC3=NCCCN3C2=O)c(C)c1 (stereo not drawn) | 20%[11.4 µM] | 4% | 0.71µM* | . | 2% | 4.5*
Cn1cccc1C(=O)N1CCC2(CC1)CN(C(=O)Nc1cccc(F)c1)C2 | . | . | 15%[12.7 µM] | . | . | .
COc1ccc(C2CC(=O)c3cc(-c4nc(-c5cccc([N+](=O)[O-])c5)cs4)c(=O)n(-c4ccc(OC)cc4)c3C2)cc1 (stereo not drawn) | -13% | 19% | -14%[59 µM] | . | -3% | .
